High-throughput results from PubChem.
Most compounds without a hit are left out; they make up all but 2.8% or so of the library.
IP6K1 inh: Primary qHTS assay for small molecule inhibitors of Inositol hexaphosphate kinase 1 (IP6K1) | IP6K1 kinase, ADP-Glo luminescence, 2 h; active compounds read low | activity change, % (series mostly up to about 58 µM) | 140,000 tested, 0.81% active | AID 1645851, 2021 | Inositol hexakisphosphate kinase 1 (Homo sapiens), Q92551; in the data active = activity change below about -25%
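ADP-Glo luminescence measures ADP made by human IP6K1 during a 2 h RT reaction with ATP/IP6 (mix at 1.3 mM/130 uM); top library doses 57.5 and 19.1 uM final.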
KDM5B inh: Primary screen for KDM5B Histone Demethylases FDH-coupled qHTS; Lysine-specific demethylase 5B (Homo sapiens), Q9UGL1; KDM5B demethylase, FDH-coupled NADH fluorescence (FDH is formaldehyde dehydrogenase); AID 1347165, 2019; 220,000 tested, 2.6% active; Potency, µM (highest dose often 57.7 µM), usual class: inhibitors; active = well fitted inhibition curve with a large enough effect; inconclusive = small, poorly fitted or top-dose-only effect; inactive = no such curve, though single readings can be large or run the other way; note: nearly all actives have a fitted effect of over 70% in size
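Measured: NADH fluorescence change, 30 min, RT. System: KDM5BΔAP 200 nM final, H3K4me3 peptide, α-KG, Fe(II), ascorbate, NAD⁺ plus FDH, pH 7.5 HEPES. Compounds: titrated, 10 min pre-incubation with enzyme.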
Hits are given with their value; . = inactive; ? = inconclusive; / = not tested or not shown.

SMILES	IP6K1 inh	KDM5B inh
COCC(=O)N1CCC2(CC1)CN(Cc1cnc(C(C)C)nc1)CCN2C	.	.
Cc1cccc(N2CCN(c3ccc(NC(=O)c4ccccc4)cc3C(=O)O)CC2C)c1 (stereo not drawn)	.	?
COc1cccc(-c2cnc([C@@H]3COCCN3Cc3ccccc3)[nH]2)c1	.	.
CC[C@H]1COCCN1C(=O)c1csc(Cc2ccccc2)n1	.	.
Cc1ccc(CNC(=O)c2c(C)noc2-c2ccc3c(c2)OCO3)o1	.	25µM
Cc1nc2c(s1)C[C@@H]1[C@](C)(CO)[C@H](O)CC[C@@]1(C)[C@@H]2CC(=O)NCc1cccnc1	.	.
COc1ccc2c(c1)c(CN1CCc3nn(C)c(=O)n3CC1)cn2C	.	32µM
O=C(c1ccc(Cl)cc1)c1cn(Cc2ccccc2)c2cc3c(cc2c1=O)OCCO3	.	?
CC(C)C(=O)N[C@H]1[C@H](O)[C@H](O)C[C@@H]1c1ccc(N2CCOCC2)nc1	.	40µM
O=C1CC(c2ccccc2)N(C(=O)C2CC2)CCCN(C(=O)c2ccc3cc[nH]c3c2)CCN1 (stereo not drawn)	.	28µM
Cc1ccc(C)c(NC(=O)C2CCN(c3cc(C(F)(F)F)ncn3)CC2)c1	.	?
O=C(Cc1ccccc1)N1CCCC(c2nn(-c3ccc(Cl)cc3)c(=O)[nH]2)C1 (stereo not drawn)	.	.
O=C(NC1CC1)c1nc(-c2cccnc2)c2cnccn12	.	?
O=C(c1ccccc1)N1CCn2c(nn(-c3ccncc3)c2=O)C1	.	.
NCCC1CCN(C(=O)Nc2ccccc2)CC1	.	.
CN(C)CCNC(=O)c1cc(-c2ccccc2F)cc2c1OCCN2Cc1cccnc1	.	35µM
COc1ccc2nc([C@H]3CCN(C4CCCCC4)C3)[nH]c2c1	.	28µM
c1cnc2c(N3CCOCC3)nc(N3CCOCC3)nc2n1	/	.
CCCCCNC(=O)Cc1csc2nc(C)c(-c3cc(C)n(-c4cc(Cl)ccc4C)n3)c(=O)n12	.	?
CC(C)NC[C@H]1O[C@@H](CO)[C@@H](O)[C@H]1N1CCN(c2ncccn2)CC1	.	?
COc1ccccc1Nc1ncc2c(n1)CN(C(=O)c1cc3ccccc3n1C)CCN2	.	39.8µM
O=C(NC1CC1)c1nc(-c2ccc(F)cc2)c2cnccn12	.	35µM
c1cc(CN2CCC(Oc3nccnc3N3CCOCC3)C2)ccn1 (stereo not drawn)	.	?
N#Cc1cccc(C(=O)N[C@H]2[C@H](O)[C@H](O)C[C@@H]2c2ccc(N3CCOCC3)nc2)c1	.	?
CC(C)(C)C(=O)NCCC(=O)Nc1ccc2c(c1)CCC2	/	.
SMILES	IP6K1 inh	KDM5B inh
O=[S+]([O-])(NC1CCCN(Cc2ccc(-c3cncnc3)cc2)C1)c1cccs1 (stereo not drawn)	.	/
C[C@H](NC(=O)C[C@@H]1c2nc(NC(=O)c3ccc(F)cc3)sc2C[C@@H]2[C@](C)(CO)[C@H](O)CC[C@]21C)c1ccccc1	.	31.6µM
O=C(Nc1ccc(=O)n2c1[C@@H]1C[C@@H](CN(C(=O)COc3ccccc3)C1)C2)c1cncnc1	.	.
COc1cc(CC(=O)N2Cc3[nH]cnc3CC2C(=O)O)cc(OC)c1OC (stereo not drawn)	.	.
CC(=O)c1ccc(NC(=O)CSc2ncc(-c3ccc(F)cc3)o2)cc1	/	.
COc1cc(F)ccc1-c1nccc2c(=O)cc(-c3cnn(C)c3)oc12	.	?
COc1cccc(-c2cc(C(=O)NCc3cccnc3)c3cnn(C)c3n2)c1	.	/
CC(C)Oc1cccc2c1c(NC(=O)c1ccn(C)n1)nn2Cc1ccccc1	.	25µM
Cc1cccc(-n2nc(C)c3c2NC(=O)CC3C(=O)c2ccccc2)c1C (stereo not drawn)	/	.
COc1ccc(-c2[nH]nc3ncc(-c4ccc(F)cc4OC)nc23)c(C)c1	.	7.9µM
COc1cc(/C=C/c2ccc3cccc(O)c3n2)ccc1OC(C)=O	/	.
Cc1noc(C)c1-c1ccc2c(n1)CN(Cc1ccc(C(F)(F)F)cc1)C(=O)CO2	.	.
CN1CC(=O)N(C2CCC2)Cc2c(NCCO)ncnc21	.	.
COc1cc(OC)cc(-c2onc(C)c2C(=O)NC(C)CCc2ccccc2)c1 (stereo not drawn)	.	?
O=C(CCc1ccccc1)N1CCCN(c2cc(-c3ccc(Cl)cc3)[nH]n2)CC1	.	?
O=C1/C(=C/c2cccnc2)Cc2c(Cl)cccc21	/	.
CCCCCNC(=O)Cc1csc2nc(C)c(-c3cc(C)n(-c4cc(F)ccc4C)n3)c(=O)n12	.	25µM
Cc1nc(-c2cccc(Cl)c2)n(Cc2cc(=O)n3ccccc3n2)c(=O)c1CCO	.	32µM
O=C(CSc1nc2ccccc2nc1Cc1ccccc1F)Nc1cccc(C(F)(F)F)c1	.	.
CCn1ncc(NC(=O)Cn2ncc3cc(-c4ccc(F)cc4F)ccc32)n1	.	?
Cc1ccc(-c2cc3c(ccn3C(C)C)c(C(=O)NCc3c(C)cc(C)[nH]c3=O)n2)cn1	.	?
Cc1cc(C)c2oc(C(=O)Nc3cccc(Cl)c3)cc(=O)c2c1	/	.
Cc1cc(C)n2ncc(C(=O)N3CCC(=O)N(CC4CC4)C(C(C)C)C3)c2n1 (stereo not drawn)	.	31.6µM
COc1cccc(C(=O)N2CCN(C(=O)c3cn(C)c4ccccc34)CC2)c1	/	.
COc1cccc(Nc2ncc(-c3cccnc3)c3c2OCC3)c1	.	31.6µM
SMILES	IP6K1 inh	KDM5B inh
C=CCCC(CN1CCCOCC1)Oc1cc(C#N)ccn1 (stereo not drawn)	.	28µM
CCc1ccc(CNC(=O)c2ccc3c(c2)nc2n3CCCCC2)cc1	.	.
CC1CC2(O)OC(=O)C3=C2C(CCC3)[C@@]12C[C@@H](c1ccoc1)OC2=O (stereo partly drawn)	.	/
Cc1cccc(-n2nc(-c3c(C)nc4scc(CC(=O)NC5CCCCC5)n4c3=O)cc2C)c1C	.	25µM
COCCCn1c(=O)c(C(=O)N2CCC(C#N)CC2)nc2cccnc21	.	/
O=C1NC2(CCN(Cc3ccsc3)C2)Oc2ccccc21 (stereo not drawn)	.	.
Cc1ccc(CNC(=O)c2cc3c(N4CCSCC4)nc(C)cn3n2)cc1	.	?
Cc1cccnc1CN(C)C(=O)c1ccc2nc(-c3ccccc3)cn2c1	.	28µM
Cc1oc2c(c1C(=O)NC1CCN(C)CC1)CN(Cc1ccc(F)cc1)CC2	.	?
Cc1nc(CC2CCN(C(=O)c3cc4c(s3)CCC(C)C4)CC2)no1 (stereo not drawn)	.	.
c1ccc2sc([C@H]3CCN(C4CCC4)C3)nc2c1	.	?
CCC(C)NC(=O)Cc1csc2nc(C)c(-c3cc(C)n(-c4ccc(C)cc4C)n3)c(=O)n12 (stereo not drawn)	.	28µM
COc1ccccc1-c1nc(N2CCOCC2)cc2c1CN(c1ccccc1)C2=O	.	35.5µM
O=C1CC(c2ccccc2)N(C(=O)CNC(=O)c2ccc3cc[nH]c3c2)CCCCCN1 (stereo not drawn)	.	25µM
Cc1ccc(NC(=O)C2CC(=O)N(c3n[nH]c4cc(Br)ccc34)C2)c(C)c1 (stereo not drawn)	.	.
Fc1ccc(-c2csc(-c3cccnc3)n2)cc1	/	.
CC(OC(=O)CC12CC3CC(CC(Br)(C3)C1)C2)C(=O)Nc1ccc([N+](=O)[O-])cc1Cl (stereo not drawn)	/	.
